# Source: PubChem BioAssay AID2107 (National Center for Advancing Translational Sciences (NCATS), 2009)
# Out of some 240,000 compounds screened, about 20 (0.008%) were called active. About 1% were inconclusive and are not listed. The call rests on the fitted dose curve; in most records, active means well fitted inhibition curve with a large enough effect; inconclusive means small, poorly fitted or top-dose-only effect, or effect the other way; inactive means flat fitted curve, though single readings scatter. A selection follows.
# Target: Alpha-galactosidase A (Homo sapiens) (UniProt P06280)
# Sequence (P06280 32-429 limits assumed): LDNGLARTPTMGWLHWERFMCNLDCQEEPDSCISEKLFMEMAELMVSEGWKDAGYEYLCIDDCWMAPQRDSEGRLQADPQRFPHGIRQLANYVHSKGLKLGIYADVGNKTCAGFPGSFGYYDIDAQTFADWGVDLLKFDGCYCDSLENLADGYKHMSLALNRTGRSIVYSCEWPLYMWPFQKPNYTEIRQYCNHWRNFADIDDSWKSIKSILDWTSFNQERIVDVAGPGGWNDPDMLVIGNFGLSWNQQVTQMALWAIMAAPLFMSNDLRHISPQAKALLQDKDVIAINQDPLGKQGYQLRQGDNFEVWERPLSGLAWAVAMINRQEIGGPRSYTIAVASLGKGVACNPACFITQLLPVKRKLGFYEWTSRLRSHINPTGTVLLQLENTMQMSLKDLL
# Assay: qHTS Assay for Inhibitors and Activators of Human alpha-Galactosidase From Spleen Homogenate;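 further: 0% = enzyme with vehicle and -100% = no enzyme basal signal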
# Details: 4MU-alpha-Gal fluorescence, 40 min; series mostly up to 80 µM; activity change, negative = inhibition: at the top concentration
# From the text: NIH Chemical Genomics Center [NCGC] NIH Molecular Libraries Probe Production Centers Network [MLPCN] MLPCN Grant: R03 MH084842-01 Assay Submitter (PI): Wei Zheng NCGC Assay Overview: Alpha-galactosidase is a homodimeric glycoprotein that hydrolyzes the terminal alpha-galactosyl moieties from glycolipids and glycoproteins. Deficiency of this enzyme results in Fabry Disease with progressive accumulation of globotriaosylceramide and other glycosphingolipids in vascular endothelial cells that causes renal failure, myocardial infarction and stroke, and premature death in patients. It has been reported that the improper folding and trafficking of alpha-galactosidase resulting from genetic mutations may account for a significant number of Fabry patients. […] We optimized this alpha-galactosidase assay in 1536-well plate format for identification of novel small molecule inhibitors or activators with structures other than the sugar analogs in order to develop new pharmacological chaperones. In particular, this assay is directed towards discovering compounds active in more natural setting, tissue homogenate, that may have been missed by screens of the purified enzyme under more stringent conditions.
# NCGC Assay Protocol Summary: This is a fluorogenic enzyme assay with 4-methylumbelliferyl-alpha-D-galactopyranoside as the substrate and human spleen homogenate containing alpha-galactosidase as the enzyme preparation. Upon hydrolysis of this fluorogenic substrate, the resulting product, 4-methylumbelliferone (which excites at 365 nm and emits at 440 nm) can be detected by a fluorescence plate reader. Data were normalized to the controls for basal activity (without enzyme) and 100% activity (with enzyme). The AC50 values were determined from concentration-response data modeled with the standard Hill equation. Assay buffer: 50 mM citric acid (titrated with potassium phosphate to pH 5.0), 0.01% Tween-20 (pH 5.0 is an optimal condition for this enzyme assay) 1536-well assay protocol for the alpha-galactosidase from human spleen homogenate: (1) Add 2 ul/well spleen homogenate (1 ug) (2) Add 23 nL compounds in DMSO solution. The final titration was 0.5 nM to 58 uM. (3) Add 2 ul of substrate (1 mM final) (4) Incubate at 37C for 40 min (5) Add 2 ul stop solution (1M NaOH and 1M Glycine mixture, pH 10) (6) Detect the assay plate in a ViewLux plate reader (PerkinElmer) with Ex=365 nm and Em=440nm. Keywords: Alpha-galactosidase, Fabry Disease, pharmacological chaperone, chaperone therapy, high throughput screening, alpha- galactosidase inhibitor, MLSMR, MLSCN, NIH Roadmap, qHTS and NCGC
row,SMILES,"activity change, negative = inhibition"
1,COC(=O)Cc1csc(/N=C/c2c(O)n(-c3cccc(C(F)(F)F)c3)c(=O)c3ccccc23)n1,3.19% (inactive)
2,C/C(CCN1CCCCc2nc(C)c(C)cc21)=N\O[C@@H](C)c1cn([C@@H]2COC[C@@H]2O)nn1,2.02% [at 17.5 µM] (inactive)
3,Cc1nc(C(=O)NCc2ccccc2)sc1C1(C)CC(c2cccnc2)=NO1 (configuration not stated),10.3% (inactive)
4,CCOC(=O)c1cc(C)nc(S(C)(=O)=O)c1C#N,7.86% (inactive)
5,Cc1cc2oc(=O)cc(-c3ccccc3)c2c(C)c1/C=C/c1ccc(F)cc1,10.4% [at 119 µM] (inactive)
6,CCOc1ccc(NC(=O)COc2ccc(C(=O)NC3CCCc4ccccc43)cc2OC)cc1 (configuration not stated),8.14% (inactive)
7,O=C(COC(=O)c1ccc(Cl)nc1)NCc1ccc2c(c1)OCO2,1.1% (inactive)
8,COc1cc(OC)c2c(C)cc(=O)oc2c1C(CCN1CCCCC1)c1ccc(N(C)C)cc1 (configuration not stated),-6.87% (inactive)
9,COCCCNC(=S)NCCNc1nc2cc(C)c(C)cc2cc1C#N,10.9% (inactive)
10,O=C(O)c1ccc(/C=C2/SC(=S)N(c3cccc(C(F)(F)F)c3)C2=O)cc1,5.07% (inactive)
11,CCO[C@@H]1OC(C(=O)NCc2nc3ccccc3[nH]2)=C[C@H](C2CCCCC2)[C@H]1CCCO,2.53% (inactive)
12,C=CCCN(C(Cc1ccccc1)C(=O)OC)S(=O)(=O)c1cc(Br)ccc1Br (configuration not stated),0.915% (inactive)
13,COc1ccc(CN2CCC(=O)c3ccccc3S2(=O)=O)cc1,-16.2% (inactive)
14,CCOC(=O)C1=C(C)NC2=C(C(=O)CC(C)(C)C2)C1c1ccsc1 (configuration not stated),12.5% (inactive)
15,O=C(NCC1CC1)C1(C(F)(F)F)C/C(=C\CCO)CCCO1 (configuration not stated),6.89% (inactive)
16,Cc1scc(C(=O)NNC(=S)NCC(C)C)c1C,1.16% (inactive)
17,CCCN1CCC(=O)N(C(CSc2ccc(C)cc2)Cc2ccccc2)CC1 (configuration not stated),-1.75% (inactive)
18,Cc1cc(C(=O)OCC(=O)N2c3ccccc3NC(=O)C2(C)C)c(C)n1-c1ccccc1,13.9% (inactive)
19,O=C1/C(=C\c2ccccc2Cl)SC(=S)N1CCC(=O)N1CCCc2ccccc21,0.217% (inactive)
20,COc1cccc(N(C(=O)c2ccn[nH]2)C2(C(=O)Nc3c(C)cccc3C)CCCCC2)c1,1.18% (inactive)
21,OCC1(Cc2ccccc2C(F)(F)F)CCN(Cc2cccc3cnccc23)CC1,20.6% (inactive)

row,SMILES,"activity change, negative = inhibition"
1,C=C1/C(=C\C=C2\CCCC3(C)C2CCC3C(C)/C=C/C(O)C2CC2)CC(O)CC1O (configuration not stated),-8.26% (inactive)
2,Cc1noc(C)c1-c1ccc2ncnc(NCc3ccc4[nH]ccc4c3)c2c1,6.61% (inactive)
3,CC(=O)OCC(NC(=O)C(Cc1ccccc1)NC(=O)OC(C)(C)C)C1OC(n2ccc(=O)[nH]c2=O)C(OC(C)=O)C1OC(C)=O (configuration not stated),10.3% (inactive)
4,COc1ccc(C2CC(O)(c3ccccc3)Oc3cc(C)cc(C)c32)cc1 (configuration not stated),4.13% (inactive)
5,Cn1c(N)c(C(=O)COC(=O)/C=C/c2ccc(OC(F)F)cc2)c(=O)n(C)c1=O,5.56% (inactive)
6,COc1ccc(Br)cc1C1C2C=CCC(C)C2C(=O)N1Cc1ccccc1 (configuration not stated),-6.92% (inactive)
7,N#CC1=C(N)Oc2c(ccc3cccnc23)C1c1ccncc1 (configuration not stated),0.687% (inactive)
8,COC(=O)C1(C(C)=O)CC2=CC[C@H]3C(=O)N(c4ccccc4)C(=O)[C@H]3[C@@H]2Cc2ccccc2[C@@H]1C[N+](=O)[O-] (some centres not stated),inactive
9,N#Cc1ccc(OCc2nnc(-c3ccc([N+](=O)[O-])cc3)o2)cc1,3.78% (inactive)
10,CCOCCOC(=O)C(C)Oc1ccc(Oc2ncc(C(F)(F)F)cc2Cl)cc1 (configuration not stated),-8.18% (inactive)
11,CSc1ccccc1N1CCN(CCCCCC(=O)NC2CCCc3ccccc32)CC1 (configuration not stated),-14.7% (inactive)
12,Cc1cc(N(C)C)nc(Cl)n1,8.47% (inactive)
13,Cc1cccc(NC(=S)NCCc2ccc(F)cc2)c1C,-0.123% (inactive)
14,CCn1c(SCC(=O)N/N=C/c2ccncc2)nc2ccccc21,-14.1% (inactive)
15,Cc1ccc(Br)cc1,2.06% (inactive)
16,COc1ccc(C(=O)C2CCCN(C(=O)c3cnsn3)C2)c(C)c1 (configuration not stated),1.71% (inactive)
17,CC(C)(C)c1ccc(OC2=CS(=O)(=O)c3ccccc32)cc1,-0.164% (inactive)
18,CCn1cc(C(=O)NCCCN2CCCCCC2)c(=O)c2cc(S(=O)(=O)N3CCc4ccccc4C3)ccc21,-3.78% (inactive)
19,Cc1ccc(C)c(NS(=O)(=O)c2cc(Br)cnc2N)c1,-1.02% (inactive)
20,CCN(CC)/[N+]([O-])=N/Oc1cc(O/[N+]([O-])=N/N2CCCC2CO)c([N+](=O)[O-])cc1[N+](=O)[O-] (configuration not stated),11.4% (inactive)
21,CCn1c(NC(=O)c2nn(C)cc2Br)nc2ccccc21,-7.01% (inactive)

row,SMILES,"activity change, negative = inhibition"
1,O=C(/C=C/Sc1ncn[nH]1)c1ccc(Cl)cc1,-1.35% (inactive)
2,Cc1cc(C)nc(SC(C)C(=O)N/N=C/c2cccs2)n1 (configuration not stated),7.98% (inactive)
3,CCN(CC)CCN1C(=O)C(=O)/C(=C(/O)c2cnn(-c3ccccc3)c2C)C1c1cccs1 (configuration not stated),0.107% (inactive)
4,Cc1cc(F)ccc1S(=O)(=O)N1CCCOC1CNC(=O)C(=O)NCCC1=CCCCC1 (configuration not stated),18% (inactive)
5,CN(Cc1nc2ccc(F)cc2[nH]1)Cc1nc(CC2CC2)no1,2.19% (inactive)
6,COc1ccc(C(CCN2CCOCC2)c2c(OC)cc(OC)c3c2OC(=O)CC3c2ccc(OC)cc2)cc1 (configuration not stated),6.75% (inactive)
7,O=C1C2C(c3ccccc3)CC=CC2C(c2ccoc2)N1Cc1ccccc1 (configuration not stated),-1.63% (inactive)
8,O=C1C[C@@H](c2ccc3ccccc3c2)N1S(=O)(=O)c1ccccc1[N+](=O)[O-],-5.49% (inactive)
9,Cc1onc(-c2c(Cl)cccc2Cl)c1C(=O)NNC(=O)c1c(-c2c(Cl)cccc2Cl)noc1C,11.8% (inactive)
10,COc1ccc(C(=O)C[n+]2ccc(N)c(C)c2C)cc1,7.42% (inactive)
11,CCN(C(=O)COC(=O)c1cc(NS(=O)(=O)c2ccc(Cl)c([N+](=O)[O-])c2)ccc1O)C1CCCCC1,4.45% (inactive)
12,Cc1ccc(-c2nn(-c3ccccc3)cc2C(=O)Nc2cccc(S(=O)(=O)N3CCOCC3)c2)cc1,-6.48% (inactive)
13,CCc1nc(C)cn1S(=O)(=O)c1cc([N+](=O)[O-])ccc1Cl,4.61% (inactive)
14,COc1ccc(CN2CCC(c3nc4ccc(Cl)cc4[nH]3)CC2)cc1,-6.3% (inactive)
15,O=C(COc1ccc(NC(=O)c2ccccc2[N+](=O)[O-])cc1)c1ccc(F)cc1,14.4% (inactive)
16,C=C1CCN(C(CC(C)C)C(=O)N2CCOCC2)S(=O)(=O)c2ccccc21 (configuration not stated),-5.35% (inactive)
17,CC(C)C[C@@H](N)c1nnc(SCC(=O)c2ccc(Cl)cc2)o1,-1.52% (inactive)
18,Fc1ccc(Cl)cc1-c1nc(Nc2ccncc2)c2nccnc2n1,-9.09% (inactive)
19,Cc1scc(C(=O)NNC(=S)NCc2ccccc2)c1C,7.41% (inactive)
20,Cc1cccc(-[n+]2c(-c3cccc(Br)c3)[nH]c3nc4ccccc4nc32)c1,-2.45% (inactive)
